Among the data in PubChem BioAssay are composite z-score, composite Z-score and z-score values, retold here.

The target of one test is Albumin (Bos taurus) (UniProt P02769). Description: bovine serum albumin binders on microarray, profiling panel, artefact control for SMM control protein annotation, biochemical, small-molecule microarray, Alexa647 label, 635/667 nm fluorescence (AID 1118).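 Further: score merges 667 nm emission intensity and signal-to-noise per printed compound spot.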 The note with it: BSA-A647 binding, fluorescence 635 nm, higher = more signal.
Test [1] in a line: small-molecule microarray binders of probe aXIP, primary screen, biochemical, NeuroSMM set, 635/667 nm fluorescence (AID 1119).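 Further: probe is the protein aXip251-270 applied at 1 µg/mL to compound-printed slides; binding of probe to printed compounds measured as 667 nm fluorescence plus signal to noise.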 As to conditions: higher = more signal, called active from +8 up or from −8 down.
Test [2] can be described thus: small-molecule binders of probe aNOTCH3, primary screen, biochemical, small-molecule microarray, 635/667 nm fluorescence (AID 1120).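 Further: probe is a biotin-tagged antibody raised against NOTCH3 rather than NOTCH3 protein; score merges spot fluorescence near 667 nm with spot signal to noise.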 As to conditions: higher = more signal.
Test [3] is described as follows: small-molecule binders of probe aNOTCH2, primary screen, biochemical, small-molecule microarray, 635/667 nm fluorescence (AID 1121).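 Further: score merges feature fluorescence read at 667 nm with its signal to noise.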 The note with it: higher = more signal.
Test [4] concerns the target Carbonic anhydrase 2 (Homo sapiens) (UniProt P00918). Nature of the test: CAII small-molecule binders, profiling panel, biochemical, small-molecule microarray, Alexa647-labelled CAII (AID 1122). The note with it: CAII-A647 binding fluorescence, higher = more signal.
A short description of test [5]: COS7 lysate on small-molecule microarray, probe aHis, 635 nm (AID 1123).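 Further: z-score combines 667nm fluorescence intensity with signal-to-noise per printed compound spot.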 As to conditions: COS7 cell lysate, fluorescence, higher = more signal.
The nature of test [6]: compound binding in COS7 lysate, probe aLAP1, primary screen, cell lysate, small-molecule microarray (AID 1124).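 Further: lysate comes from COS7 cells expressing LAP1 and is applied at 0.3 µg/mL; score merges spot fluorescence near 667 nm with signal-to-noise over triplicate slides.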 As to conditions: probe aLAP1, fluorescence, higher = more signal.
For another test, the system named is Sam68 (KHDRBS1). Description: Sam68 small-molecule binders, primary screen, biochemical, small-molecule microarray, 635 nm fluorescence (AID 1125).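 Further: score merges 667 nm channel intensity with signal to noise over triplicate slides.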 The note with it: small-molecule microarray binding, higher = more signal.
Test [7] deals with Chordin-like protein 2 (CHRDL2). Nature of the test: CHRDL2 small-molecule binders, primary screen, biochemical, small-molecule microarray, 635 nm fluorescence (AID 1126).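 Further: printed compound slides probed with Chrdl2 protein at 4 µg/mL for 1 h at 4 C; score merges 667 nm emission intensity with signal to noise over three replicate slides.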 As to conditions: small-molecule microarray binding, fluorescence 635 nm; higher = more signal.
Test [8] has as its target Concanavalin-A (Canavalia ensiformis) (UniProt P02866). Nature of the test: ConA small-molecule binders, primary screen, artefact control for SMM control protein annotation, biochemical, small-molecule microarray, Alexa647 label, 635 nm (AID 1127).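 Further: z combines 667 nm emission intensity with signal-to-noise across three replicate slides.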 The note with it: ConA-A647 binding fluorescence, higher = more signal.
Test [9] is described as follows: anti-His antibody binders, primary screen, artefact control for SMM control protein annotation, biochemical, small-molecule microarray, 635 nm fluorescence (AID 1128).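 Further: score merges feature fluorescence with signal-to-noise for each printed compound spot.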 The note with it: anti-His Alexa647 antibody binding, higher = more signal.
Test [10] concerns Human papillomavirus type 1a E7 protein (residues 1-88). Nature of the test: HPV1a E7 small-molecule binders, primary screen, biochemical, small-molecule microarray, residues 1-88, 635 nm (AID 1129). The note with it: small-molecule microarray binding, fluorescence 635 nm; higher = more signal.
For test [11], the target named is Focal adhesion kinase 1 (Homo sapiens) (UniProt Q05397). Nature of the test: small-molecule microarray binders of FAK, primary screen, biochemical, 635/667 nm fluorescence, BSA, DTT (AID 1130).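 Further: composite of spot emission at 667 nm and signal to noise over triplicate slides.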 As to conditions: PTK2 binding, 635 nm fluorescence, higher = more signal.
The subject of test [12] is Fibrinogen (Alexa647-labelled). Description: fibrinogen binders on compound microarrays, profiling panel, artefact control for SMM control-protein annotation, biochemical, small-molecule microarray, 635/667 nm fluorescence (AID 1131).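 Further: z-score merges 667 nm fluorescence with per-spot signal-to-noise over triplicate slides.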 As to conditions: fibrinogen-A647 binding fluorescence, higher = more signal.
Test [13] deals with Follistatin (Homo sapiens) (UniProt P19883). Description: follistatin binders on small-molecule microarrays, primary screen, biochemical, small-molecule microarray, 635/667 nm fluorescence (AID 1132). As to conditions: FST binding, 635 nm fluorescence, higher = more signal.
Test [14] deals with Fibroblast growth factor 2 (Homo sapiens) (UniProt P09038). Nature of the test: FGF2 binders on small-molecule microarrays, primary screen, biochemical, small-molecule microarray, 635/667 nm fluorescence (AID 1133). The note with it: small-molecule microarray binding, FGF2, fluorescence 635/667; higher = more signal.
The nature of test [15]: mitochondrial membrane potential change in A549 cells, profiling panel, cell-based, JC-1 fluorescence, basal, 24 h, 100 nL (AID 1138).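 Further: A549 lung adenocarcinoma cells under basal conditions with no added stimulus; test concentration not given here.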 As to conditions: higher = more signal.
In the next test the test system is Lefty1. Nature of the test: Lefty1 binders on small-molecule microarrays, primary screen, biochemical, small-molecule microarray, 635/667 nm fluorescence (AID 1139). The note with it: small-molecule microarray binding, fluorescence 635/667; higher = more signal.
The subject of test [16] is wheat germ agglutinin (Triticum aestivum), Alexa647-labelled. Description: wheat germ agglutinin binders on compound microarrays, profiling panel, artefact control for SMM control-protein annotation, biochemical, small-molecule microarray, 635/667 nm fluorescence (AID 1140).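 Further: score merges 667 nm feature emission with signal to noise over triplicate slides.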 As to conditions: WGA-A647 binding, 635 nm fluorescence, higher = more signal.
The target of test [17] is Luciferin 4-monooxygenase (Photinus pyralis) (UniProt P08659). Nature of the test: firefly luciferase enzyme inhibitors, primary screen, biochemical, luminescence, purified enzyme, 2006 set (AID 1141).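 Further: cell-free assay with purified firefly luciferase at 100 ng per well in PBS; test concentration not given here.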 As to conditions: SteadyGlo luminescence, 30 min, higher = more signal, called active from +8 up or from −8 down.

Calls of active or inactive are those of the source.

Concanavalin-A (Canavalia ensiformis), sequence (P02866 whole entry, looked up): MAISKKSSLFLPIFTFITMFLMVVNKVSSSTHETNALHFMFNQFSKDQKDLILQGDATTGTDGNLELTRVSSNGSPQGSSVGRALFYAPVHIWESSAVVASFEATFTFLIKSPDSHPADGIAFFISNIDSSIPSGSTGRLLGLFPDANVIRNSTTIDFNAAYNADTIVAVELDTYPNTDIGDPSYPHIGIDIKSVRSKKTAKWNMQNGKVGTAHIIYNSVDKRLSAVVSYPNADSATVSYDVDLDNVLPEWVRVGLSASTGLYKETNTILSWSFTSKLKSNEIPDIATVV
Luciferin 4-monooxygenase (Photinus pyralis), sequence (P08659 whole entry, looked up): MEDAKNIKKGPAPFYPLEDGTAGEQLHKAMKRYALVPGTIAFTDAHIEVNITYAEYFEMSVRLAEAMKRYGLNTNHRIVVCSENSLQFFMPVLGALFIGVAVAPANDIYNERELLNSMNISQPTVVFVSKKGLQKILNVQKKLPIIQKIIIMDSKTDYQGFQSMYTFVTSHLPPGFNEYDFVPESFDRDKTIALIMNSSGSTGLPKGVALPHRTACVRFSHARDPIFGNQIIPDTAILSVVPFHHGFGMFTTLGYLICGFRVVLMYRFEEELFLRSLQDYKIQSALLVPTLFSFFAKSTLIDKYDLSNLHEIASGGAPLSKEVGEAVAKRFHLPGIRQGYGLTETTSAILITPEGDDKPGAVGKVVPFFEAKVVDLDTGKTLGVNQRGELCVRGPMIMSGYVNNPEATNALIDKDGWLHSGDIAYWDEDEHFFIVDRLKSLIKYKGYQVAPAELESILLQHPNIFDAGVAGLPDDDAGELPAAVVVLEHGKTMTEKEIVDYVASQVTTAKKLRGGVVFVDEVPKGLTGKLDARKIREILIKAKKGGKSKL
Focal adhesion kinase 1 (Homo sapiens), sequence (Q05397 whole entry, looked up): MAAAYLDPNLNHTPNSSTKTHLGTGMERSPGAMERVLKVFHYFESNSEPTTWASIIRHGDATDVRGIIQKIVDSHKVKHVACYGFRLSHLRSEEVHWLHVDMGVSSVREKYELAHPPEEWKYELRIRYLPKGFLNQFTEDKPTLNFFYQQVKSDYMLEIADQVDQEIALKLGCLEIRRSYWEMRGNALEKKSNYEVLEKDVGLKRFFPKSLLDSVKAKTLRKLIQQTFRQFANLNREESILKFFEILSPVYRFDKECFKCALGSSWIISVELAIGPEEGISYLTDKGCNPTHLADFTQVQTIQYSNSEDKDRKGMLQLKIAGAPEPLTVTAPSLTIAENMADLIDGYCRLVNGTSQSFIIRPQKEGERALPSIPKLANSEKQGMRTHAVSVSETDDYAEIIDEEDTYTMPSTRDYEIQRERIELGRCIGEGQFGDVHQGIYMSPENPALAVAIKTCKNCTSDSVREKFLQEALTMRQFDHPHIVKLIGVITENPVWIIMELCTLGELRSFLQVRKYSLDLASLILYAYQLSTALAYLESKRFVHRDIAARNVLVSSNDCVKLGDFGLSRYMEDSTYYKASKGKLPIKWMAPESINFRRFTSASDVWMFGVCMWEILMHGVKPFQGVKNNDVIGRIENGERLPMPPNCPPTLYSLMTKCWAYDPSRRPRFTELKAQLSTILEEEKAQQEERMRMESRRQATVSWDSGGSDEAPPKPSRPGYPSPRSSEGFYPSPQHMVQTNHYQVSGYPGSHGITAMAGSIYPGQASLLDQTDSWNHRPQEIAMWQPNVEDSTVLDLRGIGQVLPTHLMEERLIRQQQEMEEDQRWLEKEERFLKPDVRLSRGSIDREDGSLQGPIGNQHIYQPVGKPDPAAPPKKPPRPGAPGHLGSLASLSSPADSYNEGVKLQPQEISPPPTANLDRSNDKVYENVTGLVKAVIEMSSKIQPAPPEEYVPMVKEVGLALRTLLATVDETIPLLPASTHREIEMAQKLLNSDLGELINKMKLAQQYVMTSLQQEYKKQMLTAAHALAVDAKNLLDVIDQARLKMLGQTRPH
Albumin (Bos taurus), sequence (P02769 whole entry, looked up): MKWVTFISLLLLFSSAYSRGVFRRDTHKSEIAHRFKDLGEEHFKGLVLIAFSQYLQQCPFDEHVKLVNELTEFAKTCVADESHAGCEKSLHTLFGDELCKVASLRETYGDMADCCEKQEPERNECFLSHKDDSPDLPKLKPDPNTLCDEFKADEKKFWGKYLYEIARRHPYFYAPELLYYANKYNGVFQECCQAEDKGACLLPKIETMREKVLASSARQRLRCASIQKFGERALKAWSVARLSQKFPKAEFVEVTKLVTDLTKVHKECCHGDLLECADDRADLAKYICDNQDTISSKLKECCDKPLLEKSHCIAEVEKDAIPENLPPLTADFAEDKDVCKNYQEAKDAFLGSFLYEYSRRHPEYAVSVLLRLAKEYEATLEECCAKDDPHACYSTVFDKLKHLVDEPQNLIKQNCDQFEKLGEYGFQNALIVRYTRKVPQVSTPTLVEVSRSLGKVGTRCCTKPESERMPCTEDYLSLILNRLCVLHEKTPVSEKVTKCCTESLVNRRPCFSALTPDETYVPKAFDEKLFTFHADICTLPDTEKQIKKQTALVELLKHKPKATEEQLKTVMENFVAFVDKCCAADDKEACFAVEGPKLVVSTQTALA
Fibroblast growth factor 2 (Homo sapiens), sequence (P09038 whole entry, looked up): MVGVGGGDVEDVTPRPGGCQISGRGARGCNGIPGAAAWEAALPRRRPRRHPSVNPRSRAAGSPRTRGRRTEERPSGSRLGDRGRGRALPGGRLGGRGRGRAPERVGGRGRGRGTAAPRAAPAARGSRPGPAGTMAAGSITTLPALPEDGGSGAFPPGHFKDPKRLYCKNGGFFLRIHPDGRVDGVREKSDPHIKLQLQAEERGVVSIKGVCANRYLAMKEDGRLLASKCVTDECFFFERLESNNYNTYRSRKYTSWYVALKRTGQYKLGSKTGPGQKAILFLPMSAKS
Follistatin (Homo sapiens), sequence (P19883 whole entry, looked up): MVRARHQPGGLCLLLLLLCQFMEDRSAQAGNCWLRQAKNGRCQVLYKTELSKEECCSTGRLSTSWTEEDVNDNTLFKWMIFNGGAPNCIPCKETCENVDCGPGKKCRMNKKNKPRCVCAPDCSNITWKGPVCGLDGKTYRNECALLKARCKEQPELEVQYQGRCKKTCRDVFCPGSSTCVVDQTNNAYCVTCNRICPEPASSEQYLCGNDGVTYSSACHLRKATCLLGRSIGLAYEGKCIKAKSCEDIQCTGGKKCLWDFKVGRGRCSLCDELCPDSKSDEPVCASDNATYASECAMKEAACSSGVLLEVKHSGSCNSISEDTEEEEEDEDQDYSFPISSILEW

Regarding `COC(=O)[C@@]1(Cc2ccccc2)N=C(c2ccc(OCCCO)cc2)O[C@H]1c1ccccc1N=[N+]=[N-]`, the composite z-score in the test with Albumin (Bos taurus) was -0.541; in test [2], 0.104; in test [3], 0.114; in [4], 0.111; in test [5], 1.37; in test [6] it was 0.863. In addition, the composite z-score in the test with Sam68 (KHDRBS1) was 1.06; in test [7] it was 0.968; in test [8], 0.649; in [9], 2.72; in [10], 1.14; in [11] it was -0.0746. The composite z-score came out at 0.0857 in [12]; 1.41 in test [13]; 1.53 in test [14]; 0.718 in the test with Lefty1; 1.2 in test [16]. In addition, the composite Z-score in test [1] is 2.98 (inactive). Also, the z-score in [15] is 1.35; in test [17] it was -13.8 (active).
As to `COCCOC(=O)N1C(=O)[C@@]2(c3cc(C#CCNC(N)=O)ccc31)[C@H](c1ccc(O)cc1)N1[C@H](c3ccccc3)[C@H](c3ccccc3)OC(=O)[C@H]1[C@@H]2C(=O)NC[C@H](O)c1ccccc1`, the composite z-score was -0.302 with Albumin (Bos taurus); 0.108 in [2]; -0.0165 in test [3]; 0.044 in [4]; 0.956 in test [5]; 0.608 in test [6]. For the same compound, the composite z-score was 1.13 in the test on Sam68 (KHDRBS1); 1.38 in test [7]; 1.16 in [8]; -0.49 in test [9]; 0.802 in [10]; -0.133 in test [11]. In addition, the composite z-score is 0.793 in test [12]; 1.34 in test [13]; 1.19 in test [14]; 1.13 in the test with Lefty1; 0.69 in test [16]. Moreover, in test [1], the composite Z-score is 0.297 (inactive). Further, the z-score was -1.05 in [15] and 0.0103 (inactive) in test [17].
For the compound `CC(=O)NCCCC[C@@H]1NC(=O)[C@@H]2C[C@H](C(=O)NCCCCN(C)C)[C@H](c3ccc(O)cc3)N2C1=O`, the composite z-score is -0.503 with Albumin (Bos taurus); -0.292 in [2]; -0.14 in test [3]; -0.0303 in test [4]; -0.089 in [5]; 0.765 in [6]. The composite z-score in the test on Sam68 (KHDRBS1) is -0.781; in [7], 0.46; in test [8] it was -0.612; in test [9] it was 0.231; in [10], -0.529; in test [11], -0.2. In addition, the composite z-score in [12] was -2.52; in test [13], 0.296; in [14], 1.14; in the test with Lefty1, -0.0932; in test [16] it was 0.225. Besides, the composite Z-score in test [1] was 0.48 (inactive). Besides, the results for the z-score in [15] and in test [17] were 0.485 and 0.869 (inactive), respectively.
Consider `COC(=O)[C@@]1(Cc2ccc(OC)cc2)[C@H]2c3cc(C(=O)N4CCCC4)n(Cc4ccccn4)c3C[C@H]2CN1C(=O)c1ccccc1`, for which the composite z-score with Albumin (Bos taurus) worked out at 0.939; in test [2], 0.277; in test [3], 0.246; in [4], 0.82; in test [5], 1.55; in [6] it was 0.285. The composite z-score in the test on Sam68 (KHDRBS1) is 1.31; in [7] it was -0.761; in [8], 0.906; in [9] it was 2.3; in test [10] it was 1.26; in [11], 0.464. The composite z-score was 0.8 in [12]; 0.169 in test [13]; -0.332 in test [14]; -0.467 with Lefty1; 1.2 in test [16]. Also, in test [1], the composite Z-score was -0.832 (inactive). Further, the z-score in test [15] was 1.37; in [17], 1.91 (inactive).
Take `Cc1ccc(S[C@]2(C(=O)O)CC(=O)N(C3Cc4ccccc4C3)[C@@H]2c2ccc(CO)cc2I)cc1`: the composite z-score with Albumin (Bos taurus) is -0.133; in test [2], -0.0725; in [3], -0.0799; in test [4] it was 0.675; in test [5], 1.1; in [6], 0.672. The composite z-score in the test on Sam68 (KHDRBS1) is -0.0018; in test [7] it was 0.0442; in [8], 0.181; in test [9] it was 0.198; in [10], 0.27; in [11], 0.148. For the same compound, the composite z-score in test [12] was 0.439; in test [13] it was 1.09; in test [14], -0.499; in the test on Lefty1, -0.936; in [16], 0.513. Besides, the composite Z-score in test [1] was -0.0549 (inactive). In addition, the figures for the z-score in [15] and in [17] were 0.478 and 0.285 (inactive), respectively.
As to `O=C1O[C@H](c2ccccc2)[C@H](c2ccccc2)N2[C@H]1[C@@H](C(=O)N1CCN(c3ncccn3)CC1)[C@]1(C(=O)Nc3ccccc31)[C@H]2c1ccc(OCCO)cc1`, the composite z-score was 0.204 with Albumin (Bos taurus); 0.183 in [2]; -0.0986 in [3]; 0.301 in test [4]; 1.75 in test [5]; 0.151 in test [6]. In addition, the composite z-score with Sam68 (KHDRBS1) is 1.3; in test [7] it was 0.602; in [8], 0.536; in test [9] it was 1.39; in test [10] it was 1.19; in [11], 0.429. Besides, the composite z-score in test [12] was -0.206; in [13], 1.34; in test [14], 1.43; in the test with Lefty1, 1.12; in test [16], 0.0522. The composite Z-score in test [1] was -0.317 (inactive). Moreover, the z-score in test [15] is -0.442; in test [17] it was 0.546 (inactive).
